These results are taken from PubChem BioAssay (NCI).

About 83,000 compounds went through this panel and 20% of them were active in at least one assay; those are over-represented in the sample as a whole.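 In brief: 96-well plates, 48 h treatment, single concentration, percent growth endpoint.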 Unmarked numbers belong to inactive results. The source made the active and inactive calls.

In the experiment the test system is MCF7 breast. Description: NCI-60 one-dose screen, 48 h (100 = growth as untreated, 0 = no growth, -100 = all killed). To be noted: 10 µM. On the procedure:
Growth inhibition of the MCF7 human tumor cell line is measured as a screen for anti-cancer activity. Cells are grown in 96 well plates and exposed to the test compound for 48 hours. Compounds are tested at a single concentration, which is 10^-5 M for most compounds. The reported endpoint is percent growth (GI% or GIPRCNT), where numbers from 0 - 100% represent growth inhibition, and numbers from -100% - 0 represent cell death. For example, a value of 40 represents 60% growth inhibition. A value of 0 means no net growth occurred over the course of the experiment. A value of -40 indicates 40% of cells at the beginning of the experiment died by the end of the experiment. A value of -100 means all cells are dead at the end of the experiment.
NCI-60 Human Tumor Cell Lines Screen was performed using the standard one-dose NCI protocol, which is described in more detail at https://dtp.cancer.gov/discovery_development/nci-60/default.htm.
Compounds with GIPRCNT values below 10 were considered active. Activity score was based on GIPRCNT using the following formula: […]
Score is 0 for GIPRCNT values of 100 or above, 50 for GIPRCNT values of 0, and 100 for GIPRCNT values of -100.
As for `COC(=O)C(=C\c1ccc2c(c1)OCO2)/C(=C/c1ccc2c(c1)OCO2)C(=O)OC`, the growth was 96.9%.
To `COc1ccc(NC2=NC(C)(CO)CS2)cc1` (stereo not given) belongs 88.6%.
Regarding `CC1(C)CCC(=NNC(N)=S)CC1`, the growth is 99.4%.
To `O=C(Nc1ccc(CO)cc1)c1ccccc1Nc1ccnc(C(F)(F)F)c1` belongs 97.1%; to `COc1ccc(OC)c2c1C(=O)CC2C` (stereo not given), 99.6%; to `CCCCCC(=O)c1ccc(OCCCN2CCN(C(=O)OCC)CC2)cc1`, 93%.
In the case of `CN1CCCNc2c(c(=O)c2=O)NCCCN(C)CCCNc2c(c(=O)c2=O)NCCCN(C)CCCNc2c(c(=O)c2=O)NCCCN(C)CCCNc2c(c(=O)c2=O)NCCCN(C)CCCNc2c(c(=O)c2=O)NCCCN(C)CCCNc2c(c(=O)c2=O)NCCCN(C)CCCNc2c(c(=O)c2=O)NCCC1` it was 74.1%; in that of `CN(C)CCNC(=O)c1cccn2c(=O)c3cc4ccccc4cc3nc12`, 4.71% (active).
To `CCN(CC)Cc1cc(Nc2ccnc3cc(Cl)ccc23)ccc1OC` belongs 86.7%; to `COc1cccc(C2C3=C(COC3=O)N(CCO)c3cc(OC)ccc32)c1` (stereo not given), 23%.
As for `CC12O[C@H](C[C@@H](O)[C@H]1O)n1c3ccccc3c3c4c(c5c6ccccc6n2c5c31)C(=O)N(CCCN)C4=O`, the growth was 12.2%.
To `CC(=O)n1c(-c2ccc(Cl)c(Cl)c2)cn(-c2ccc(Cl)cc2)c1=O` belongs 21.9%; to `Cc1cccc(Cl)c1NC(=O)c1ccc2nc(NC(=O)NC3CCN(C)CC3)sc2c1`, 94%.
With `CCc1ccc2c(c1)N(CCO)C1=C(C(=O)OC1)C2c1ccccc1` (stereo not given), the growth was 92.2%.
In the case of `Oc1[nH]c2ccc(Cl)cc2c1/C=c1/ccc2c(c1)N=C(c1cc(F)cc(F)c1)N=2` it was 5.27% (active); in that of `COc1ccc(-c2nc3ncccn3c2-c2nnc(-c3ccsc3C)o2)cc1`, 77.1%; in that of `COc1ccc(S(=O)(=O)Nc2c(/C=C\c3cc(OC)c(OC)c(OC)c3)ccc(OC)c2O)cc1`, 10.9%.
In the case of `c1ccc(CNc2ncnc3scc(-c4cccs4)c23)nc1` it was 67.1%; in that of `O=C(CC(c1ccccc1)N1CCOCC1)c1ccccc1` (stereo not given), 32.2%; in that of `O=C(Nc1ccncc1)C(=O)c1cn(S(=O)(=O)c2ccc(F)cc2)c2ccccc12`, 12.6%.
As to `CCN(CC)CCCOCCCNc1cc(OC)cc2cccnc12`, the growth was -3.69% (active).
As for `COc1ccc(-c2nc3ncccn3c2-c2nnc(-c3ccc(F)cc3)o2)cc1`, the growth was 92.7%.
Regarding `COc1ccc(-c2cc(/C=C3\C(=O)Nc4ccc(Cl)cc43)[nH]n2)cc1OC`, the growth was 63.1%.
In the case of `Nc1nccc(Nc2ccccc2)n1`, the growth was 107%.
In the case of `CC[C@H](C)C(=O)O[C@H]1CCC=C2C=C[C@H](C)C(CCC3C[C@@H](O)CC(=O)O3)[C@H]21` (stereo not given in full) it was 83.6%; in that of `COC(=O)c1ccc(=O)oc1`, 100%; in that of `COc1cc(-c2cc(-c3cc4c([nH]c5ccccc54)c(-c4cc(OC)c(OC)c(OC)c4)n3)cc(-c3ccccc3)n2)cc(OC)c1OC`, 44%.
Regarding `O=C(Nc1cccc(Br)c1)c1cc(=O)[nH]c2ccccc12`, the growth is 84%.
To `Nc1ccn(C2CC(O)C(CO)O2)c(=O)n1` (stereo not given) belongs 103%; to `O=C(c1ccc(Cl)cc1Cl)N1CCOCC1`, 97.6%.
On to `COc1ccc(Cl)cc1C(=O)Nc1nc2ccc(Cl)cc2s1`, for which the growth is 41.7%.
In the case of `COc1cc(Cl)cc(-c2nn(-c3cccc(NC(=O)c4ccc(N5CCOCC5)c(C(F)(F)F)c4)c3)cc2-c2ccncc2)c1` it was 45.3%; in that of `CCCCCCCNc1nc(C=O)ncc1-c1ccc(C(F)(F)F)cc1`, 83.5%.
Turning to `COc1cc(Cl)cc(-c2nn(-c3cccc(NC(=O)Nc4ccc(Cl)c(C(F)(F)F)c4)c3)cc2-c2ccncc2)c1`, the growth is 2.57% (active).
`COc1ccc2c(c1)C(=O)c1c-2c(OCCN(C)C)nc2cc(OC)c(OC)cc12`: the growth is 28.9%.
To `CCN(CCCCCCN1CC(=O)N(CCCCCCN(CC)Cc2ccccc2OC)CC1=O)Cc1ccccc1OC` belongs 83.6%; to `CCn1cc(C(=O)O)c(=O)c2cnc(N3CCCC3)nc21`, 103%; to `COc1ccc(-c2nn(-c3cccc(NC(=O)Nc4ccc(Cl)c(C(F)(F)F)c4)c3)cc2-c2ccncc2)cc1Cl`, 1.57% (active).
In the case of `c1ccc2c(c1)oc1c3c(ccc12)NCCC3` it was 40.9%; in that of `CSc1cc(SC)ncn1`, 97.8%.
